Tb PYK inh: T. brucei pyruvate kinase inhibition. Potency, µM (doses to about 76.8 µM), for inactives: top-dose activity, negative = inhibition, actives largely listed as inhibitors. TbPYK enzyme, Kinase-Glo Plus ATP luminescence, 45 min. actives 0.12% (n = 410,000). AID 624173. Q57TT1; also: % is scaled to controls: 0 for no effect and ±100 for the full control effect; nearly all actives have a fitted effect of over 50% in size
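Luminescent Kinase-Glo Plus end-point after 45 min room-temperature reaction of T. brucei pyruvate kinase started with 130 uM ADP (final). Buffer TEA 50 mM pH 7.2 with KCl, MgCl2, BSA, Tween-20; titration-based qHTS with fitted concentration-effect curves.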
RE007 growth inh: less growth of the S. pombe RE007 Vpr strain; S. pombe RE007 Vpr strain, BacTiter-Glo ATP luminescence, 24 h; Potency, µM (doses to about 92.2 µM), inactives show at the highest dose activity change, negative = less growth, actives largely listed as inhibitors; actives 0.21% (n = 360,000); AID 651644; active = well fitted falling curve with a large enough effect; inconclusive = small, poorly fitted or top-dose-only effect; inactive = no such curve, though single readings can be large or run the other way; also: % is scaled to controls: 0 for no effect and ±100 for the full control effect; nearly all actives have a fitted effect of over 50% in size
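Fission yeast RE007 carrying one integrated HIV-1 vpr copy, seeded at OD 0.01 in PMG+AL medium with 23 nL pinned compound. Grown 24 h at 30 degrees; viability read by BacTiter-Glo luminescence after 5 min.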
Sm TGR inh: S. mansoni TGR enzyme inhibition | Q962Y6 | purified TGR, DTNB reduction, TNB absorbance 405 nm | Potency, µM (titrated, usually from 114 µM), without a hit: at the highest dose activity change, negative = inhibition, actives largely listed as inhibitors | actives 3% (n = 360,000) | AID 485364; also: % is scaled to controls: 0 for no effect and ±100 for the full control effect; nearly all actives have a fitted effect of over 60% in size
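TGR 20 nM + NADPH 100 uM (dispensed conc.), cpd preinc 15 min RT; start with NADPH (500 uM addition) then DTNB (15 mM addition). Kinetic TNB absorbance, 405 nm filter. Four-parameter Hill fit across titration.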
AmpC no deterg: AmpC beta-lactamase inhibition without detergent | AmpC nitrocefin hydrolysis, absorbance 480 nm, 0.0001% Triton | actives 0.52% (n = 330,000) | Potency, µM (top dose mostly 57.1 µM), without a hit: at the top dose activity change, negative = inhibition, actives largely listed as inhibitors;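 also: plate controls were no compound for no effect and no enzyme for full effect; nearly all actives have a fitted effect of over 20% in size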
Target sequence (P00811 whole entry, looked up): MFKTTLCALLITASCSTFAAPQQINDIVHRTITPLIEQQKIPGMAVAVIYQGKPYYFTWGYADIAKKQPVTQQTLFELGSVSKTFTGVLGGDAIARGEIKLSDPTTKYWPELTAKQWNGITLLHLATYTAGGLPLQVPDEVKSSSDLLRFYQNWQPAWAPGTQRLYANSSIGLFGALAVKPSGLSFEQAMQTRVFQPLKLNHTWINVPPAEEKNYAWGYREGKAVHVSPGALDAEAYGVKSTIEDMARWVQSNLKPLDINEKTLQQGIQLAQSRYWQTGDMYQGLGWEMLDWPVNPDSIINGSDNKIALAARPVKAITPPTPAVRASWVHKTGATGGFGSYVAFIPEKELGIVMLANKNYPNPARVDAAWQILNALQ
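AmpC (5.3 nM in the dispensed reagent) in 20 mM phosphate pH 7.0 with 0.01% (detergent screen) or 0.0001% Triton X-100 was preincubated with compounds for 15 min at room temperature. Nitrocefin was then added from an 800 uM solution, and hydrolysis was followed at 480 nm.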
AmpC inh detg: blocks E. coli AmpC beta-lactamase in detergent assay; P00811; actives 0.041% (n = 370,000); AmpC hydrolysis of nitrocefin, absorbance 480 nm, 0.01% Triton; AID 485294; Potency, µM (doses to about 114 µM), without a hit: at the highest dose activity change, negative = inhibition, actives largely listed as inhibitors;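 also: 0% = no-compound wells and -100% = no-enzyme wells; nearly all actives have a fitted effect of over 25% in size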
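AmpC (5.3 nM in the dispensed reagent) in 20 mM phosphate pH 7.0 with 0.01% (detergent screen) or 0.0001% Triton X-100 was preincubated with compounds for 15 min at room temperature. Nitrocefin was then added from an 800 uM solution, and hydrolysis was followed at 480 nm.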
SARS PLpro yeast: SARS-CoV PLP inhibition in yeast | S. cerevisiae expressing SARS-CoV PLpro, growth rescue | Potency, µM (titrated, usually from 32.9 µM), for the others: at the highest dose activity, positive = growth rescue, hits mostly activators | actives 0.19% (n = 330,000) | AID 485353; calls by dose curve; also: 0% is about no effect; nearly all actives have a fitted effect of over 55% in size
Starred values were filed as active, the others as inactive; ? = inconclusive; / = no result given; [ ] = another dose, or the depositor's remark. An excerpt weighted towards active compounds, which were near 3.3% of everything screened. Unless noted, calls follow the shape of the dose curve; as a rule, active = well fitted curve in the direction sought with a large enough effect; inconclusive = small, poorly fitted or top-dose-only effect, or another doubt; inactive = no such curve, though single readings can be large; an effect the other way counts as inactive or inconclusive. Potency is read from the fitted curve at half-maximal effect.

SMILES | Tb PYK inh | RE007 growth inh | Sm TGR inh | AmpC no deterg | AmpC inh detg | SARS PLpro yeast
Cc1n[nH]c(=S)c2nn(-c3cccc(Cl)c3)c(C)c12 | / | / | 79µM* | -11% | -6% | 4%
CC(C)(C)c1ccc(Oc2ccc(NC(=O)CCC(=O)OCC(=O)c3ccccc3)cc2)cc1 | 3% | / | 3% | / | 0% | /
COc1cccc(CNC(=O)CCC2CCCN(C(=O)c3ccccc3N(C)C)C2)c1 (stereo not drawn) | 7% | 13% | 79µM* | 143% | 3% | 2%
CCOC(=O)c1cc(-c2ccco2)nc2c1c(C)nn2-c1ccccc1 | -2% | 9% | 8.9µM* | -16% | -7% | 7%
Cc1ccc2c(Cl)cc(Cl)c(OCC(=O)N3CCCC3)c2n1 | -4% | -1% | 40µM* | 37% | 0% | 2%
COC(=O)C1=C(C)NC(=O)/C1=C\c1cc(C)n(-c2ccccc2C)c1C | -1% | 16µM* | -22% | -9% | -7% | -19%
COc1cccc(-c2nnc(SCc3ccc(C#N)cc3)n2Cc2ccco2)c1 | -25% | 15% | 40µM* | -3% | -15% | 1%
COc1cccc(-c2nnc3n(Cc4ccc(C)cc4)c(=O)c4ccccc4n23)c1O | 0% | / | 0% | / | 20% | /
CCOC(=O)CSc1nnc(-c2ccco2)n1-c1ccc(C)cc1 | 2% | 13% | ? | -7% | 2% | -1%
C=CCN(C(=O)Nc1ccc(Cl)cc1)C1CC(=O)N(c2ccc(OC)cc2)C1=O (stereo not drawn) | 2% | -8% | -12% | -16% | ? | -1%
O=C(NC(=S)Nc1cccnc1)c1ccccc1 | -1% | 10% | 22µM* | -9% | -5% | -5%
CCN(CC)S(=O)(=O)c1ccc(S(=O)(=O)N(CC(=O)Nc2ccccc2)Cc2ccco2)cc1 | -6% | -16% | 28µM* | -44% | -1% | 14%
CCC(C)(C)n1nnnc1C(c1cc(OC)ccc1OC)N1CCN(Cc2ccccc2)CC1 (stereo not drawn) | -6% | 3% | 32µM* | 137% | 0% | -1%
N#CC1=C(N)Oc2c(ccc3cccnc23)C1c1ccccc1 (stereo not drawn) | -7% | 1% | 40µM* | -4% | 6% | 0%
CCOc1cc(/C=C(\C#N)C(=O)Nc2ccccn2)ccc1O | -6% | -7% | 18µM* | -15% | ? | -3%
Cc1c(C(=O)OCC2CCCCC2)[nH]c2c1C(=O)CC(c1ccccc1Cl)C2 (stereo not drawn) | -4% | / | 8% | / | 14% | /
CCOC(=O)c1ccc(CC(=O)c2oc3cc(O)ccc3c2C)o1 | 8% | 36% | 28µM* | -46% | ? | -5%
O=C(Nc1ccc2nn(-c3ccccc3)nc2c1)c1ccc(-c2cccc(Cl)c2)o1 | -25% | / | 8.9µM* | / | 15% | /
CCC(C(=O)O)C1OC(C(C)C(O)C(C)C(=O)C(CC)C2OC3(C=CC(O)C4(CCC(C)(C5CCC(O)(CC)C(C)O5)O4)O3)C(C)CC2C)C(C)CC1C (stereo not drawn) | -5% | / | / | / | / | /
COc1ccc(NC(=O)c2cc(-c3ccco3)nc3ccccc23)cc1 | 0% | 0% | / | / | / | /
Fc1c(F)c(F)c(N/N=C/c2c[nH]c3ccccc23)c(F)c1F | -12% | 16µM* | 1% | -43% | 6% | -104%
COc1cn(CC(=O)Nc2ccc(F)cc2)c(CN2CCCCC2)cc1=O | 3% | / | 5% | / | 9% | /
CCOC(=O)c1c(C)c(-c2ccccc2)n(CC(=O)Nc2cccc(F)c2)c1C | -4% | / | -9% | / | -1% | /
COc1cc(S(=O)(=O)NCCc2c(C)[nH]c3ccccc23)c(C)cc1C | 0% | / | 3% | / | 0% | /
Cc1ccc(-n2ncc(C(=O)N3CCCCC3)c2C2CCN(C(=O)OC(C)(C)C)CC2)c(C)c1 | -2% | / | 9% | / | 14% | /
SMILES | Tb PYK inh | RE007 growth inh | Sm TGR inh | AmpC no deterg | AmpC inh detg | SARS PLpro yeast
Cc1oc(-c2ccc(Cl)cc2)nc1CS(=O)CC(=O)NCc1cccs1 (stereo not drawn) | 1% | -13% | ? | 35% | ? | 14%
COC(=O)c1ccc(NC(=O)CSc2nc(=O)n(Cc3ccco3)c3c2CCC3)cc1 | 0% | / | ? | / | -1% | /
CC(=O)Nc1ccc(S(=O)(=O)NCc2ccc3c(c2)CCN3C(C)=O)cc1 | 6% | / | 3% | / | 9% | /
Cc1ccc(C)c(Cn2c(=O)c3c(nc4n3CCN4c3ccccc3)n(C)c2=O)c1 | -1% | / | 1% | / | 1% | /
O=C(NCc1ccccc1)C(=O)Nc1ccc2nc3n(c(=O)c2c1)CCCCC3 | -7% | / | -2% | / | 0% | /
NS(=O)(=O)c1ccc(CCNC(=O)c2cc(-c3ccco3)nc3ccccc23)cc1 | ? | -2% | 8.9µM* | -33% | -2% | -13%
CCOC(=O)C1=C(C)N=C2SC(C)C(=O)N2C1c1ccc(OC(C)=O)c(OC)c1 (stereo not drawn) | 4% | 0% | 50µM* | 27% | -11% | -16%
COc1ccccc1NC(=O)Cn1c(=O)oc2ccccc21 | 0% | 2% | -8% | 0.4µM* | 1% | 4%
COCCCNC(=O)c1ccc(CSCc2ccc(C)cc2)o1 | -1% | 14% | 40µM* | 25% | -1% | -2%
Cc1ccc(C(=O)Nc2ccc3c(c2)OCO3)o1 | ? | ? | -10% | -7% | -14% | -10%
Cc1nn(-c2ccccc2)c2nc(-c3ccncc3)cc(C(=O)NCc3ccco3)c12 | -6% | -4% | 45µM* | 69% | -20% | -15%
CC(=O)NC(c1ccc(N(C)C)cc1)c1cc(Cl)c2cccnc2c1O (stereo not drawn) | -6% | 8% | / | / | / | /
COC(=O)c1ccccc1S(=O)(=O)N1CCn2cccc2C1C (stereo not drawn) | -6% | 3% | ? | -43% | -6% | -3%
Cc1ccc(/C=C/C(=O)N2CCN(S(=O)(=O)c3cccs3)CC2)o1 | -27% | 1% | 8.9µM* | 3% | 0% | 2%
O=C1C(=Cc2ccco2)C(=O)c2ccccc21 | -14% | -8% | -33% | -29% | ? | -20%
O=C(O)C1C2C=CC3(CN(Cc4ccco4)C(=O)C13)O2 (stereo not drawn) | -10% | 8% | ? | -16% | -10% | -9%
Cc1ccc(C)c(N2CCN(CCCNC(=O)Cn3cc4c(n3)CCC(C)C4)CC2)c1 (stereo not drawn) | 0% | 2% | 1% | 35µM* | ? | 1%
CC(C)(C)c1ccc(NC(=O)COC(=O)C2CCCC2)cc1 | 0% | 5% | -16% | -16% | -20% | 8%
Cc1ccc(Cl)cc1N1CCN(S(=O)(=O)c2ccc3c(c2)NC(=O)C(C)C(=O)N3)CC1 (stereo not drawn) | 0% | 2% | 79µM* | 11µM* | -5% | 0%
Cc1ccc(N=Nc2c(O)ccc3n[nH]nc23)cc1 | -22% | ? | 32µM* | -42% | -8% | -3%
